Results published in PubChem BioAssay.
“And” between values parts separate entries of the source, which are not always exact repeats. Identical values can stand only once. The source made the active and inactive calls. No rule for the calls is given here.

system: Aerobactin synthetase IucA (Klebsiella pneumoniae hvKP1); assay: Biochemical IucA enzyme inhibition primary screen of the Spectrum library (AID 1346200); conditions: malachite green pyrophosphate, A620, at 8 µM, stronger effect = lower value;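 also: 100% = wells without compound and 0% = wells lacking enzyme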

| Compound | activity remaining |
| --- | --- |
| O=C(Cn1ccnc1[N+](=O)[O-])NCCO | 111% (inactive) |
| Cc1coc2c1C(=O)C(=O)c1c-2ccc2c1CCCC2(C)C | 103% (inactive) |
| CC(C(=O)O)c1cccc(Oc2ccccc2)c1 (stereo not given) | 118% (inactive) |
| COc1ccc(C2Sc3ccccc3N(CCN(C)C)C(=O)C2OC(C)=O)cc1 (stereo not given) | 114% (inactive) |
| CC[C@H](C)C(=O)O[C@H]1C[C@@H](C)C=C2C=C[C@H](C)[C@H](CC[C@@H]3C[C@@H](O)CC(=O)O3)[C@H]21 | 119% (inactive) |
| CCC(c1ccc(O)cc1)C(CC)c1ccc(O)cc1 (stereo not given) | 121% (inactive) |
| CCn1cc(C(=O)O)c(=O)c2cc(F)c(N3CCN(C)CC3)cc21 | 109% (inactive) |
| COc1ccc2c(C)cc(=O)oc2c1 | 92.2% (inactive) |
| O=C(O)COCCN1CCN(C(c2ccccc2)c2ccc(Cl)cc2)CC1 (stereo not given) | 116% (inactive) |
| S=c1[nH]c2ccccc2s1 | 99.3% (inactive) |
| O=C(N[C@@H](CO)[C@H](O)c1ccc([N+](=O)[O-])cc1)C(Cl)Cl | 114% (inactive) |
| C[N+](C)(C)CCOP(=O)([O-])OP(=O)(O)OC[C@H]1OC(n2ccc(N)nc2=O)[C@H](O)[C@@H]1O (stereo not given in full) | 118% (inactive) |
| COc1cc(OC)c2c(=O)c(-c3ccccc3)coc2c1 | 110% (inactive) |
| C[C@]12CCC(=O)C=C1CCC1C2C(=O)C[C@@]2(C)C1CC[C@]2(O)C(=O)CO (stereo not given in full) | 111% (inactive) |
| CC(=O)OCC(=O)[C@@]1(O)CCC2C3CCC4=CC(=O)CC[C@]4(C)C3[C@@H](O)C[C@@]21C (stereo not given in full) | 85.9% (inactive) |
| NC[C@H]1O[C@H](O[C@H]2[C@H](O)[C@@H](O[C@H]3O[C@H](CO)[C@@H](O)[C@H](N)[C@H]3O)[C@H](N)C[C@@H]2N)[C@H](N)C[C@@H]1O | 97% (inactive) |
| CC(=O)OCC(=O)[C@@]1(O)[C@H](C)CC2C3CCC4=CC(=O)C=C[C@]4(C)[C@@]3(F)[C@@H](O)C[C@@]21C (stereo not given in full) | 119% (inactive) |
| COc1ccccc1OCC(O)COC(N)=O (stereo not given) | 108% (inactive) |
| CN(Cc1cnc2nc(N)nc(N)c2n1)c1ccc(C(=O)NC(CCC(=O)O)C(=O)O)cc1 (stereo not given) | 121% (inactive) |
| C=C[C@@]1(C)CC(=O)[C@@]2(O)[C@](C)(O1)[C@@H](OC(C)=O)[C@@H](O)C1C(C)(C)CC[C@H](O)[C@@]12C (stereo not given in full) | 82.4% (inactive) |

| Compound | activity remaining |
| --- | --- |
| CC1=CC2C(C(C)C)CCC(C)(O)C2CC1 (stereo not given) | 89.3% (inactive) |
| Cc1ccc2c(Cl)cc(Cl)c(O)c2n1 | 85.6% (inactive) |
| COc1ccc(/C=C/C(=O)O)cc1OC | 110% (inactive) and 92.7% (inactive) |
| O=C(/C=C/c1ccc(O)c(O)c1)OC(Cc1ccc(O)c(O)c1)C(=O)O (stereo not given) | 116% (inactive) |
| COc1ccc(-c2coc3cc(OC(C)=O)cc(OC(C)=O)c3c2=O)cc1 | 92.5% (inactive) |
| O=c1c2cc(O)c(O)cc2oc2cc(O)c(C3O[C@H](CO)[C@H](O)[C@@H](O)[C@H]3O)c(O)c12 (stereo not given in full) | 93.6% (inactive) |
| OCC(S)CS (stereo not given) | 91.4% (inactive) |
| CN(C)CC/C=C1\c2ccccc2Sc2ccc(Cl)cc21 | 110% (inactive) |
| Oc1cccc(O)c1 | 116% (inactive) |
| CC1OC(O[C@H]2/C=C/C=C/C=C/C=C/C=C/C=C/C=C/[C@H](C)[C@@H](O)[C@@H](C)[C@H](C)OC(=O)CC(O)CC(O)CCC(O)C(O)CC(O)CC3(O)C[C@H](O)C(C(=O)O)C(C2)O3)C(O)[C@H](N)C1O (stereo not given in full) | 89.3% (inactive) |
| COc1ccc(OC)c(C(O)CNC(=O)CN)c1 (stereo not given) | 99.4% (inactive) |
| CCCCCCCCCCCCCCCC(=O)OC[C@H](NC(=O)C(Cl)Cl)[C@H](O)c1ccc([N+](=O)[O-])cc1 | 95.5% (inactive) |
| CC(=O)OCC(=O)[C@@]1(O)CCC2C3CC[C@@H]4C[C@H](O)CC[C@]4(C)C3C(=O)C[C@@]21C (stereo not given in full) | 97.5% (inactive) |
| O=C(O)c1ccccc1Nc1cccc(C(F)(F)F)c1 | 116% (inactive) |
| CC(=O)Oc1cc(OC(C)=O)c2c(c1)O[C@H](c1ccc(OC(C)=O)c(OC(C)=O)c1)[C@@H](OC(C)=O)C2 | 98% (inactive) |
| COc1ccc(C(=O)/C=C/c2ccccc2)cc1 | 106% (inactive) |
| CC[C@H]1OC(=O)C[C@@H](O)[C@H](C)[C@@H](O[C@@H]2O[C@H](C)[C@@H](O[C@H]3C[C@@](C)(O)[C@@H](O)[C@H](C)O3)[C@H](N(C)C)[C@H]2O)[C@@H](CC=O)C[C@@H](C)C(=O)/C=C/C(C)=C/[C@@H]1CO[C@@H]1O[C@H](C)[C@@H](O)[C@@H](OC)[C@H]1OC | 112% (inactive) |
| CCCCN1CCCCC1C(=O)Nc1c(C)cccc1C (stereo not given) | 103% (inactive) |
| COc1cc(O)c2c(c1)C(=O)c1cc(C)cc(O)c1C2=O | 97.7% (inactive) |
| O=C(O)c1ccccc1OP(=O)(O)O | 116% (inactive) |
